Laboratory results: ChEMBL document CHEMBL4513216, “Probing the Open Global Health Chemical Diversity Library for Multistage-Active Starting Points for Next-Generation Antimalarials” (ACS Infect Dis, 2020)
The whole screen tested about 69,000 compounds, of which about 8,600 (12%) showed an effect of 50% or more. Shown is part of a subset that was picked to be rich in strong results.

These molecules were tested on Plasmodium berghei (assay: Screen against P. berghei liver stage (PbLuc), transformed with Luciferase, at 10uM). Details: tested at 10 uM.
Format: functional, HepG2

SMILES	INHIBITION [%]
CC(C)c1cc(C(=O)N2CCOCC2CC(=O)c2ccco2)nn1C (stereo not drawn)	-4.35
Cc1nc(C2CCCN(C(=O)Cn3ccccc3=O)C2)sc1C (stereo not drawn)	25.6
CN(Cc1cccnc1)C[C@H]1OC[C@@H]2CCN(c3ncccn3)C[C@@H]21	14
Cc1cc(C)c(CNC(=O)N2CCCC2c2ccccn2)c(=O)[nH]1 (stereo not drawn)	-14.7
Cc1nc(N)cc(NCc2csc(N(C)C)n2)n1	-84.1
O=C(c1ccnc(-n2ccnc2)c1)N1CCCC(n2ccnc2)C1 (stereo not drawn)	25.1
Cc1nc(-c2cn(CCN)nn2)n(-c2ccc3c(c2)CCC3)n1	56.5
Cn1nc(COCC2CC2)c2c1CN(C(=O)c1ccno1)CC2	8.85
Cc1nn(C)cc1-c1ccnc(N2CCSCC2)n1	47.2
CN1C(=O)C2(CCN(CC3CCC3)C2)c2ccccc21 (stereo not drawn)	88.2
Cn1nccc1C(=O)N1CCCC1c1[nH]ncc1C(N)=O (stereo not drawn)	-31
CN1CCOC(CNCCc2ccccn2)C1 (stereo not drawn)	39.5
CN(C)Cc1cc(C2CCCCN2S(=O)(=O)Cc2ccccc2)nn1C (stereo not drawn)	8.12
CCN(CCn1cccn1)Cc1nc(-c2ccoc2)oc1C	-31.9
N#Cc1ccc(C(=O)N2CCC(c3ncc[nH]3)CC2)cn1	51.2
COCCN1CCOCC12CCN(C(=O)c1ccncc1)CC2	47.4
O=C1CCNc2ccc(F)cc2CN1Cc1ccco1	1.8
COCCCS(=O)(=O)N1CCN(C(C)(C)CO)CC1	27.65
c1ccc(-c2cc(CN3CCCCCC3c3ccco3)on2)nc1 (stereo not drawn)	-15
Cc1ncc(CN(C)Cc2nc3cc(Cl)ccc3n2C)s1	74
O=C(CC1CC1)N1CCC2(CC1)CN(c1ncccn1)CCO2	50
CC(c1c(F)cccc1F)N1CCN(Cc2nccn2C)CC1 (stereo not drawn)	19.2
O=C1COC2(CCN(Cc3cccs3)CC2)CN1c1ccccc1	26.8

SMILES	INHIBITION [%]
CC(C)NC(=O)CCNC(=O)CCc1cc(Cl)cs1	62.8
C=Cn1ncc(CN2C[C@@H]3C[C@@H](O)CN3C[C@@H]2Cc2ccccc2)c1C	42.6
CC(C)CCn1cc(C(C(=O)O)N2CCCN(C3CCCC3)CC2)cn1 (stereo not drawn)	33.9
O=S(=O)(NC1CCOC1)c1ccc(C(F)(F)F)nc1 (stereo not drawn)	34.5
CN1C[C@@H]2CN(Cc3ccsc3)CCC[C@]2(C(=O)O)C1	-64.1
O=C(CN1CCCC1Cn1cncn1)Nc1cccnc1 (stereo not drawn)	-9.86
O=C(O)[C@]12CCCN(CC3CCOC3)C[C@H]1CN(c1ncccn1)C2 (stereo partly drawn)	53.9
CCS(=O)(=O)N1C[C@H]2CN(Cc3cccnc3)C(=O)[C@H]2C1	-28.2
Cc1cc(N2CCCC2c2nccnc2C)ncn1 (stereo not drawn)	26.8
Cc1cccc(C(=O)N2C[C@@H]3OCCN(c4ncccn4)[C@@H]3C2)n1	16.6
COCc1noc(CCC(=O)c2ccc3c(c2)OCCO3)n1	-41.4
CC(C)OCCN1CCC(Nc2nccnc2C#N)CC1	33.1
Cc1sc(NC(=O)CN2CCCC(c3ncc[nH]3)C2)c(C)c1C (stereo not drawn)	94.1
Cc1ccc(C(=O)NS(=O)(=O)c2cc(Br)ccc2C)c(=O)[nH]1	25.6
CN(C)[C@@H]1CN(Cc2cccnc2)C[C@H]1c1cn(C)c2ccccc12	23.69
O=C1CN(C(=O)CC2c3ccccc3CCc3ccccc32)CCN1	42.1
Cn1nc2c(c1NC(=O)c1ccc(Cl)s1)CCC2	-57.9
Cc1nc(CN2C(=O)CC[C@H]3[C@@H]2CCN3C(=O)c2ccsc2)cs1	4.55
COc1ccc(C[C@H]2CN(C(=O)c3ccc(C)nc3)CC[C@@H]2OC)cc1	-12.2
CC(C)(C)c1ccn(C2(C(=O)O)CCN(c3ncccc3C#N)CC2)n1	7.24
O=C(NCC1CCC2(CCNCC2)CO1)c1cnccn1 (stereo not drawn)	73.3
CN(C)C(=O)COCC1CN(Cc2ccoc2)Cc2ncn(C)c21 (stereo not drawn)	12.5
COc1ccc(NC(=O)c2ccccc2NCc2ncnn2C)cc1	47.4

SMILES	INHIBITION [%]
O=C1CCN(C(=O)NCC(c2ccccc2)c2ccccc2)CCN1	-61.4
Cn1cccc1C(=O)N1CC[C@@]2(O)CCN(S(C)(=O)=O)C[C@H]2C1	42.1
Cc1cc(CNS(=O)(=O)CCCC#N)ccc1N(C)C	33.1
N#Cc1cccc(N2CCOC3(CNCCOC3)C2)n1 (stereo not drawn)	32.7
Cc1nc(CCNC(=O)Nc2cc(C(F)(F)F)c[nH]c2=O)cs1	19.7
CCc1nc(C)c(C(=O)N[C@@H]2c3ccccc3C[C@@H]2O)o1	-5.22
Cc1cccc(NC2CCc3c2[nH]c(=O)n(C2CCCCC2)c3=O)c1C (stereo not drawn)	84
CCC(C)N1CCc2nc(N3CCCC3)nc(NC(C)C)c2C1 (stereo not drawn)	2.59
Cc1ncc2c(c1CNC(=O)C1(C)CCCCO1)CCNC2 (stereo not drawn)	36.9
Cc1noc(CCCC(=O)NCCc2cc3ccccc3[nH]2)n1	7.18
COCCCNC(=O)Cc1nc(-c2ccncc2)n[nH]1	77.7
O=C(COCc1ccco1)Nc1cc(C(F)(F)F)c[nH]c1=O	19.6
CCC1=N[C@@]2(CC[C@@H]3CN(C(=O)Nc4ccccc4)C[C@@H]32)C(=O)N1CC	8.67
FC(F)CN1CCC(NCc2ccc(-n3cccn3)nc2)CC1	48.2
O=C(CCCOc1ccccc1F)Nc1cc[nH]n1	11.5
COc1ccc2c(c1)OCC(CNC(=O)NC(C)(C)C)C2 (stereo not drawn)	31
Cc1nccn1C1CCCN(C(=O)c2cc3c(F)cccc3[nH]2)C1 (stereo not drawn)	42
Cc1nc(CO[C@H]2CN(C(=O)c3cccnc3)[C@@H]3COC[C@H]23)cs1	51.2
Cc1nn(C)c(C)c1-c1ccnc(N2CCCN(CC(C)C)CC2)n1	24.3
CN(Cc1ccon1)C1CCN(c2cccc(-c3cscn3)c2)CC1	30.9
CCn1ncc(CN2CCC(O)(Cn3ccc4ncccc43)CC2)c1C	19.6
Cc1nccn1-c1cncc(C2CCCN2Cc2cccnc2)n1 (stereo not drawn)	-22.6
